Source: PubChem
D2 antagonist: antagonists of human D2 dopamine receptor. P14416. HEK293 TREx D2 cells, calcium flux, dopamine EC80. inhibition, % at 10 µM. actives 2% (n = 340,000); in the data active = inhibition above about 30%; inactive = below that, where a call was filed; note: 0% is about no effect
Target sequence (P14416 whole entry, looked up): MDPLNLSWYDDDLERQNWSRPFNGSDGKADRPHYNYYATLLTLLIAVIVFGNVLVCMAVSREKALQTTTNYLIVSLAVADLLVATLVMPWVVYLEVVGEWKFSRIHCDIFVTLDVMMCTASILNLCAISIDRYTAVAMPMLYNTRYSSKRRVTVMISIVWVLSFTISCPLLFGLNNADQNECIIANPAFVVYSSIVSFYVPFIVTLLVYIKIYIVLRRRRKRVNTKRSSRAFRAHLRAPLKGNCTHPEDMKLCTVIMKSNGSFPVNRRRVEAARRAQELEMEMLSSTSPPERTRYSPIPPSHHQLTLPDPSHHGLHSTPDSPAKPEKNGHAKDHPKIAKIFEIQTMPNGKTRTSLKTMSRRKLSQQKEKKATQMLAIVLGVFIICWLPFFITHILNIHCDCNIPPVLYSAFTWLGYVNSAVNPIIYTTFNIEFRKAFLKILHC
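HEK293 T-REx D2 cells, tet-induced, calcium dye no-wash. Cpd pintool add, 180 s kinetic, then EC80 DA, 180 s kinetic. Ca flux read.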
D2 PAM-1: positive allosteric modulators of human D2 dopamine receptor; HEK293 T-REx D2, calcium flux, EC20 dopamine potentiation; potentiation, % at 10 µM; P14416; actives 0.34% (n = 340,000); AID 485347;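 active = potentiation over 3 SD above the plate norm, cut at about 30% in these data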; note: 0% is about no effect
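Tetracycline-induced Hek293 Trex D2 cells, force-coupled to calcium, loaded with no-wash calcium dye. Compound added with 180 s kinetic read for agonism, then EC20 dopamine and a further 180 s read for potentiation.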
D2 ag-1: activates the human D2 dopamine receptor. HEK293 T-REx D2 cells, calcium flux agonist mode. P14416. AID 485358. activation, % at 2 µM. actives 0.53% (n = 340,000);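 active = activation over 3 SD above normal in the single-dose calcium agonist read, cut at about 30% in these data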; note: 0% is about no effect
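In this primary screen, compounds producing a positive calcium signal within 180 s of addition to tetracycline-induced, force-coupled HEK293 Trex D2 cells are flagged; cells are dye-loaded with a no-wash calcium kit beforehand.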
D2 ag-2: human D2 receptor agonism in beta-arrestin assay; P14416; actives 0.084% (n = 360,000); activation, % (no concentration beside the values); AID 624465; DiscoveRx PathHunter D2 beta-arrestin, luminescence, 90 min; 100% = 57 uM dopamine signal; in the data active = activation above about 40%; inconclusive = between about 15% and that limit
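DiscoveRx PathHunter D2 beta-arrestin cells (2,100/well) attached overnight, then compound-stimulated 90 min at 37 C in HBSS/10 mM HEPES/0.1% Tween-20 buffer; beta-galactosidase complementation read by luminescence after 1 h at ambient temperature. Dopamine 57 uM final (EC100) as control.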
D2 PAM-2: positive allosteric modulators of human D2 dopamine receptor; P14416; potentiation, % (concentration not given with the values); DiscoveRx D2 beta-arrestin cells, luminescence, 90 min; 100% = 57 uM dopamine signal; actives 0.23% (n = 360,000); in the data active = potentiation above about 50%; inconclusive = mostly about 30% to 49%
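PathHunter beta-arrestin assay in DiscoveRx D2 cells. Compounds were added with an EC20 of dopamine (50 nM final) for 90 min at 37 deg C. Luminescence was read 1 h after detection reagent, with 57 uM dopamine as the EC100 control.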
* marks the source's active call; other numbers are inactive results; ? = inconclusive; . = not tested or not shown; ! = a repeat was not active. This is a sample that favours compounds with a hit; in the whole collection about 2.4% have one here.

SMILES	D2 antagonist	D2 PAM-1	D2 ag-1	D2 ag-2	D2 PAM-2
CCN(CC)S(=O)(=O)c1ccc(OC)c(NC(=O)c2cc([N+](=O)[O-])ccc2N2CCOCC2)c1	.	.	.	0	-4
CCOC(=O)Cn1c(=O)c2c(nc(N3CCOCC3)n2C)n(C)c1=O	39*	1	0	0	-3
N/C(=N\c1nc2c(c(=O)[nH]1)CCC2)Nc1ccccc1	30*	-5	0	2	-1
Cc1nn(C(=O)CCC(=O)NCc2ccccc2Cl)c2ccccc12	9	1	0	-2	-10
CCOc1cc(/C=N\Nc2nc(Nc3ccccc3)nc(N3CCOCC3)n2)ccc1OC(=O)c1ccco1	.	.	.	?	65*
CCCCn1c(=O)c(Cc2ccccc2)c(O)c2ccccc21	-15	31*	0	-4	5
CCOc1cccc(C2c3c(oc4cc(C)c(C)cc4c3=O)C(=O)N2CCCN(C)C)c1 (centres undefined)	-4	16	1	.	.
Cc1nc(NC(=O)CSc2nncs2)c(Cl)cc1Cl	-28	3	0	0	-6
O=C(Nc1ccc(NC(=O)c2ccc([N+](=O)[O-])o2)cc1Cl)c1ccco1	40*	-22	1	14	13
Cc1ccc(-c2nnc(N3CCN(C(=O)CSc4ncn[nH]4)CC3)c3ccccc23)cc1	47*	.	3	0	-3
Cc1ccc(C(=O)Nc2ccc3c(c2)OCO3)cc1NC(=O)c1ccco1	48*	-3	1	-19	4
COc1cccc(-n2c(=O)c3sccc3n(CC(=O)NC3CCCCC3)c2=O)c1	30*	1	0	-3	-6
O=C(c1ccc(F)cc1)C1CCN(Cc2cn[nH]c2-c2ccc(F)cc2)CC1	94*	-25	1	-3	-26
Cc1ccccc1OCCC(=O)N1CCN(S(=O)(=O)c2ccc(Br)cc2)CC1	55*	4	-1	-3	-24
CCCC[n+]1ccn(-c2nc3c([N+](=O)[O-])cccc3n2C)c1	34*	-8	0	-7	-69
CC(CCC(C)C(C)(C)C)[C@@H]1CC[C@H]2C3C[C@H](OS(O)(=S)=S)[C@H]4C[C@H](OS(O)(=S)=S)[C@@H](OS(O)(=S)=S)C[C@]4(C)[C@H]3CC[C@]12C (some centres undefined) (tested in a mixture with another compound)	.	.	.	-1	-6
Cc1cccc(N(C(=O)c2snc(C(N)=O)c2N)C(C(=O)NC2CCCC2)c2ccncc2)c1 (centres undefined)	-3	6	-1	0	1
CCCNCC1C(Oc2ccc(Cl)cc2)C(=O)N1c1ccccc1C (centres undefined)	51*	-23	1	-5	-22
CCC(CC)NC(=O)CN1CCN(S(=O)(=O)c2ccc(Br)s2)CC1	-4	0	-1	2	50*
COc1cc(/C=N/NC(=S)Nc2cccc(S(=O)(=O)N(C)C)c2)cc(OC)c1O	-7	40*	-2	6	10
O=S(=O)(c1ccc(Cl)cc1)N1CCC(N2CCOCC2)CC1	12	-8	0	-2	-20
S=C1Nc2ccccc2Sc2ccc(Cl)cc21	-1	14	0	0	10
Nc1nc(=S)[nH]c2c1C1(CCCC1)Cc1ccccc1-2	-10	-4	0	-3	18
Cc1cccc2cc(C#N)c(SCC(=O)N3CC(=O)Nc4ccccc43)nc12	34*	-2	3	-3	8
CCC12CCCN3CCc4c(n(c5ccccc45)C(O)(C(=O)OC)C1)C32 (centres undefined)	51*	-30	0	5	-6
SMILES	D2 antagonist	D2 PAM-1	D2 ag-1	D2 ag-2	D2 PAM-2
Cn1cccc1CNC(=O)Nc1ccc(Cl)cc1	31*	5	0	-3	-25
CCc1nnc(NC(=O)c2ccc(S(=O)(=O)N3CCCC3)cc2)s1	-24	-1	0	-2	-6
Oc1ccccc1-n1c(-c2ccccc2)ccc1-c1ccccc1	-9	21	1	-5	23
C=CCN1C(=O)/C(=C\c2ccc(C)cc2)N=C1SCC(=O)NCCC	9	5	0	-1	-15
CC1CCC(NC(=O)c2ccc(-n3cncn3)c([N+](=O)[O-])c2)CC1 (centres undefined)	36*	-7	1	-4	27
CCCCNC(=O)CSc1cc(=O)n(C)c2ccccc12	35*	-3	-1	-4	-6
COc1ccccc1/C=C/CN1CCC(Oc2cc(C(=O)NC3CC3)ccc2OC)CC1	59*	-20	-1	-5	1
CC(=O)c1ccc(OCC(=O)NCc2ccc(F)cc2)cc1	2	-8	0	1	-26
CCc1ccc(CNC(=O)CN2C(=O)CSc3ccc(S(=O)(=O)N4CCOCC4)cc32)cc1	.	11	0	.	.
CN(CC(=O)Nc1cccc(F)c1)C(=O)c1cc(-c2ccccc2)nc2ccccc12	6	11	1	-2	-16
N#C/C(=N\Nc1ccc(S(=O)(=O)N2CCc3ccccc32)cc1)C(N)=S	-3	0	2	-16	-17
O=C(N/N=C(\c1ccccc1)c1cccnc1)C(O)(c1ccccc1)c1ccccc1	.	.	.	-2	-2
C=CCN1CCc2c(cc(O)c(O)c2Br)[C@@H](c2ccccc2)C1	.	.	.	59*	66*
Cc1nc(N2CCC(C)CC2)c2nnn(Cc3ccccc3)c2n1	-24	34*	0	-1	-34
CCOc1ccccc1/C=C/c1onc(C)c1S(=O)(=O)N1CCC(C(=O)N(CC)CC)CC1	56*	-24	-1	-1	-21
O=C(COC(=O)c1cc([N+](=O)[O-])ccc1N1CCOCC1)Nc1ccc(Cl)cc1	42*	-8	1	2	-28
CCOc1ccc(NC(=O)CN(c2ccc(OC)c(OC)c2)S(=O)(=O)c2ccc(C)cc2)cc1	55*	4	1	-6	-5
CC1CCN(C(=O)C2CCCN(S(=O)(=O)c3cccc4nsnc34)C2)CC1 (centres undefined)	-22	-13	0	3	-6
COc1ccccc1COC(=O)c1cccc(S(=O)(=O)N2CCCC2)c1	42*	7	0	-3	-28
CC1CCN(S(=O)(=O)c2ccc3c(c2)CCN3C(=O)CCC(=O)O)CC1	10	-5	0	-1	-8
CC1(C(=O)NS(=O)(=O)c2ccc(F)cc2F)CCN1C(=O)c1ccccc1 (centres undefined)	.	.	.	-4	-8
N/C(=N/O)C(c1ccccc1)c1ccccc1	2	-2	1	2	19
CCc1nn(CC(=O)NCCCN2CCN(C)CC2)c(=O)c2cc3sc(C)cc3n12	3	1	1	-2	-16
COc1cc(C(=O)NC2CCN(Cc3ccccc3)CC2)cc(Cl)c1OC	89*	-24	0	-1	-26
